# In PubChem BioAssay (NCATS):
# Active and inactive are the calls of the source. The call rests on the fitted dose curve; in most records, active means well fitted curve in the direction sought with a large enough effect; inactive means no such curve, though single readings can be large or run the other way.
# Biological target: Alpha-galactosidase (Coffea arabica) (UniProt Q42656)
# Assay: Counterscreen for Glucocerebrosidase Inhibitors: qHTS Assay for Coffee Bean alpha-Galactosidase at pH 5.9 (AID 998)
# Details: coffee bean alpha-galactosidase enzyme assay; series mostly up to 76.9 µM
# Procedure, shortened: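 Enzyme 2 nM + cpd (0.7 nM–77 uM titration) + 4-MU-alpha-Gal 80 uM, pH 5.9 citrate/Tween-20, RT 20 min, NaOH/glycine stop pH 10, fluor 365/440. Normalized to no-enzyme and full-activity controls; Hill-fit AC50.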
# Alpha-galactosidase (Coffea arabica), sequence (Q42656 whole entry, looked up): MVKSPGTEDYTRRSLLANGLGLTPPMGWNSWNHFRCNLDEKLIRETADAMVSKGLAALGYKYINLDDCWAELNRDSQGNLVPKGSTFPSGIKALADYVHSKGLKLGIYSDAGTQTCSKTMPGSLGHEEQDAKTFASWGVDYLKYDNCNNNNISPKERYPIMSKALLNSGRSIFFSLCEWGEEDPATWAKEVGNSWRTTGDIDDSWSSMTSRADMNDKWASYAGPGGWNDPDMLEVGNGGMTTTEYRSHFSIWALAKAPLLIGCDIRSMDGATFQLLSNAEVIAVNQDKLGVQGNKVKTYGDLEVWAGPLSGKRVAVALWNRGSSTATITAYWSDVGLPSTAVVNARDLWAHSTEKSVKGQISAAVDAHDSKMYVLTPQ
row,SMILES,outcome
1,Nc1cc(=O)[nH]c(N)n1,inactive
2,C[C@H](CS)C(=O)N1CCC[C@H]1C(=O)O,inactive
3,COc1ccc(C2CNC(=O)C2)cc1OC1CCCC1 (stereo unspecified),inactive
4,NC1CCN(c2cccc(Cl)n2)CC1,inactive
5,CN1C(C)(C)CCCC1(C)C,inactive
6,Clc1cccc(Cl)c1NC1=NCCN1,inactive
7,CN(C)C(=O)Oc1ccc[n+](C)c1,inactive
8,CC(=O)N1CCN(c2ccc(OC[C@H]3CO[C@](Cn4ccnc4)(c4ccc(Cl)cc4Cl)O3)cc2)CC1,inactive
9,CC(=O)Oc1cc(C(C)C)c(OCCN(C)C)cc1C,inactive
10,COc1ccc2[nH]cc(CCNC(C)=O)c2c1,inactive
11,COc1cc(NS(C)(=O)=O)ccc1Nc1c2ccccc2nc2ccccc12,inactive
12,NCCCCCC(=O)O,inactive
13,CNCCCC12CCC(c3ccccc31)c1ccccc12,inactive
14,C[N+](C)(C)CCCCCC[N+](C)(C)C,inactive
15,CNC[C@H](O)c1cccc(O)c1,inactive
16,NCCS(=O)(=O)O,inactive

row,SMILES,outcome
1,CN1CCN(CC(=O)N2c3ccccc3C(=O)Nc3cccnc32)CC1,inactive
2,CC(C)C(=O)c1c(C(C)C)nn2ccccc12,inactive
3,FC(F)(F)c1ccccc1-n1ccnc1,inactive
4,CN1C(C(=O)Nc2ccccn2)=C(O)c2ccccc2S1(=O)=O,inactive
5,CNCCC=C1c2ccccc2CCc2ccccc21,inactive
6,O=c1[nH]c(=O)n([C@H]2C[C@H](O)[C@@H](CO)O2)cc1Br,inactive
7,Cc1scc2c1N(C(=O)CN1CCN(C)CC1)c1ccccc1NC2=O,inactive
8,O=c1c(-c2ccc(O)cc2)coc2cc(O)cc(O)c12,inactive
9,CCCCCCCCCCCCCCCC(=O)NCCO,inactive
10,CC(=O)O[C@H]1C(=O)[C@@]2(C)[C@H]([C@H](OC(=O)c3ccccc3)[C@]3(O)C[C@H](OC(=O)[C@H](O)[C@@H](NC(=O)c4ccccc4)c4ccccc4)C(C)=C1C3(C)C)[C@]1(OC(C)=O)CO[C@@H]1C[C@@H]2O,inactive
11,CN1CCN(CCC=C2c3ccccc3Sc3ccc(S(=O)(=O)N(C)C)cc32)CC1,inactive
12,N[C@@H](COP(=O)(O)O)C(=O)O,inactive
13,CCn1nc(C(=O)O)c(=O)c2cc3c(cc21)OCO3,inactive
14,CC(=O)c1ccc(S(=O)(=O)NC(=O)NC2CCCCC2)cc1,inactive
15,CC(C)NNC(=O)c1ccncc1,inactive
